± gives the standard deviation of the averaged measurements. In all, about 4,100 sequences were measured (“relative kcat/Km (krel) vs genomic leader AAAGAU”: median about 1.7, highest 2% from about 6.5 on). This excerpt belongs to a sample that is enriched for the highest values.
Target: T1, E. coli RNase P holoenzyme (M1 P RNA + rnpA protein) (UniProt P0A7Y8)
T1 sequence: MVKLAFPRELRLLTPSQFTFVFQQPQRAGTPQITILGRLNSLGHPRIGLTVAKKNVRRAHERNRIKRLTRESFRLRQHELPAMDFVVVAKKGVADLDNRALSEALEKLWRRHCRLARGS
Test: relative kcat/Km (krel) vs genomic leader AAAGAU (relative (reference leader = 1)); higher = faster RNase P cleavage
Outline: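 A precursor tRNA-Met pool randomized at leader positions −6 to −1 was cleaved by E. coli RNase P holoenzyme (P RNA plus C5 protein) under multiple-turnover conditions at 37 °C in 50 mM Tris-HCl pH 8, 100 mM NaCl, 17.5 mM MgCl2. Unreacted precursor was gel-purified at ~5–30% conversion, converted to cDNA libraries and Illumina-sequenced. Relative kcat/Km (krel) was calculated by internal competition kinetics from read ratios, normalised to the genomic leader, averaging two technical replicates.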

[1] = fraction of substrate reacted: ~9-10% (9.79% repeat 1, 9.1% repeat 2)
[2] = fraction of substrate reacted: ~13-16% (15.68% repeat 1, 13.17% repeat 2)
[3] = fraction of substrate reacted: ~26-29% (28.66% repeat 1, 26.4% repeat 2)

Sequence	relative kcat/Km [1]	relative kcat/Km [2]	relative kcat/Km [3]
ATCCGT			2.3 ± 2.1
CCCAAC	2.26 ± 0.55	2.15 ± 0.29	3.75 ± 1.1
ATCAAC	3.56 ± 1.5	4.05 ± 0.78	5.86 ± 1.6
GCCATT	1.91 ± 0.79	2.36 ± 0.9	4.74 ± 1.7
TACATC	3.03 ± 0.57	4.44 ± 0.76	6.8 ± 2.7
TGCTTC	2.79 ± 0.96	2.83 ± 0.76	3.73 ± 1.2
GATACC		1.49 ± 0.64	1.67 ± 0.033
TCCGAC	3.47 ± 0.1	4.91 ± 1.2	7.68 ± 3
GGTAAC	1.47 ± 0.022	1.618 ± 0.0045	2.64 ± 1.5

Source: the supplement of paper PMC9433436
